The source made the active and inactive calls. Rule for the calls: active = hit-call score of the fitted dose curve at least 0.9, where 1 is the maximum; inactive = score below 0.9.
Tests used:
Details in all cases: mRNA level, 48 h; actives raise or lower the signal
[1] = read-out: Bcl-2 (BAX) gene, BAX (gene 581); test: LTEA_HepaRG_BAX: Life Technologies and Expression Analysis (LTEA) Assay for Bcl-2 (BAX) gene using HepaRG (AID 2283470)
Outline: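 qRT-PCR read-out of BAX mRNA, normalized to three housekeeping genes, after 48 h chemical exposure of human HepaRG cells in serum-free induction medium; eight-point half-log series, top 100 uM, 0.5% DMSO vehicle; bidirectional fit versus DMSO.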

[2] = read-out: adenosine kinase (ADK) gene, ADK (gene 132); test: LTEA_HepaRG_ADK: Life Technologies and Expression Analysis (LTEA) Assay for adenosine kinase (ADK) gene using HepaRG (AID 2283471)
Outline: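 Differentiated HepaRG cells dosed 48 h in serum-free induction medium, 0.5% DMSO vehicle, eight half-log concentrations from 100 uM, in duplicate. ADK mRNA by TaqMan qRT-PCR normalised to ACTB, GAPDH, POLR2A; bidirectional fit versus DMSO.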

[3] = read-out: Alpha-fetoprotein (AFP) gene, AFP (gene 174); test: LTEA_HepaRG_AFP: Life Technologies and Expression Analysis (LTEA) Assay for Alpha-fetoprotein (AFP) gene using HepaRG (AID 2283472);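 for AC50: AFP transcript by TaqMan qRT-PCR normalized to ACTB GAPDH and POLR2A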
Outline: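 qRT-PCR (Fluidigm TaqMan) readout of AFP transcript, normalized to three housekeeping genes, fitted bidirectionally against 0.5% DMSO baseline. HepaRG cells received chemicals for 48 h in serum-free induction medium, top concentration 100 uM, half-log steps.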

BCL2L11 (gene 10018) = test: LTEA_HepaRG_BCL2L11: Life Technologies and Expression Analysis (LTEA) Assay for Bcl-2 (BCL2L11) gene using HepaRG (AID 2283473)
Outline: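 Cells were plated, cultured 48 h, switched to serum-free induction medium, then dosed in duplicate for 48 h at eight half-log concentrations up to 100 uM. Lysates underwent RNA isolation and TaqMan qRT-PCR; gain or loss versus DMSO was fitted.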

[4] = read-out: Apoptosis regulator Bcl-2 (Homo sapiens) (UniProt P10415); test: LTEA_HepaRG_BCL2: Life Technologies and Expression Analysis (LTEA) Assay for Bcl-2 gene using HepaRG (AID 2283475)
Outline: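 qRT-PCR read-out (Fluidigm TaqMan) of BCL2 transcript, normalised to three housekeeping genes, after 48 h chemical exposure of HepaRG cells; 8-point half-log series, top 100 uM, 0.5% DMSO vehicle. Gain or loss of signal fitted relative to DMSO baseline.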

[5] = read-out: Bcl-2 (BID) gene, BID (gene 637); test: LTEA_HepaRG_BID: Life Technologies and Expression Analysis (LTEA) Assay for Bcl-2 (BID) gene using HepaRG (AID 2283476)
Outline: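 HepaRG, 48 h exposure, 8-pt half-log series, top 100 uM, 0.5% DMSO vehicle, duplicates. Readout: BID mRNA by TaqMan qRT-PCR; housekeeping-normalized; bidirectional curve fit vs DMSO baseline.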

[6] = read-out: Cytochrome P450 (CYP24A1), CYP24A1 (gene 1591); test: LTEA_HepaRG_CYP24A1: Life Technologies and Expression Analysis (LTEA) Assay for Cytochrome P450 (CYP24A1) using HepaRG (AID 2283478)
Outline: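 Human liver HepaRG cultures receive each chemical for 48 h across an eight-point half-log series topping at 100 uM in 0.5% DMSO. Induction or suppression of CYP24A1 mRNA is scored relative to vehicle after housekeeping-gene normalization.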

[7] = read-out: Cytochrome P450 (CYP1A2), CYP1A2 (gene 1544); test: LTEA_HepaRG_CYP1A2: Life Technologies and Expression Analysis (LTEA) Assay for Cytochrome P450 (CYP1A2) using HepaRG (AID 2283479);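 for AC50: TaqMan qRT-PCR transcript level normalized to ACTB GAPDH and POLR2A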
Outline: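 Assesses CYP1A2 mRNA in human HepaRG liver cells after 48 h chemical exposure at up to 100 uM. Values come from qRT-PCR with bidirectional curve fitting relative to DMSO.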

[8] = read-out: Apolipoprotein A-V (APOA5) gene, APOA5 (gene 116519); test: LTEA_HepaRG_APOA5: Life Technologies and Expression Analysis (LTEA) Assay for Apolipoprotein A-V (APOA5) gene using HepaRG (AID 2283474)
Outline: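 Human liver HepaRG cells are treated 48 h with test chemicals (100 uM top, half-log dilutions, 0.5% DMSO). APOA5 mRNA induction or loss is measured by qRT-PCR relative to vehicle.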

Caspase-3 (Homo sapiens) = Caspase-3 (Homo sapiens) (UniProt P42574); test: LTEA_HepaRG_CASP3: Life Technologies and Expression Analysis (LTEA) Assay for cysteine-aspartic acid protease (CASP3) using HepaRG (AID 2283477)
Chain of Caspase-3 (Homo sapiens) (P42574 whole entry, looked up): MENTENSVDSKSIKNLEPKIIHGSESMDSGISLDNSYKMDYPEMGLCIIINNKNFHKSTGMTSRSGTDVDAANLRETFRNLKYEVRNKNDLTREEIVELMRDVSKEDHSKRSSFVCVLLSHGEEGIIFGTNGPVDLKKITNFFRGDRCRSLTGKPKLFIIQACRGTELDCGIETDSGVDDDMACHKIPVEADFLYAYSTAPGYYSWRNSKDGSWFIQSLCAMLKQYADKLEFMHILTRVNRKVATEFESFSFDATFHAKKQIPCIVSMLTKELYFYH
Outline: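 In HepaRG liver cells dosed for 48 h at up to 100 uM (eight-point, duplicate), CASP3 expression changes are scored by qRT-PCR. Activity is fitted in both directions with 0.5% DMSO as baseline.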

Measured: AC50

Chain of Apoptosis regulator Bcl-2 (Homo sapiens) (P10415 whole entry, looked up): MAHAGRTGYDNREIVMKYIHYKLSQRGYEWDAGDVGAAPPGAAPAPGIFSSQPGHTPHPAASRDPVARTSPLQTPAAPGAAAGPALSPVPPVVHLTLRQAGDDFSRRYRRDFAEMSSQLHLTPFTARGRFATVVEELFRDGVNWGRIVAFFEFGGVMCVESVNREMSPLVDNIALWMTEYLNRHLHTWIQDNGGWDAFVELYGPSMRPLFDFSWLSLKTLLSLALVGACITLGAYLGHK

CCOS(=O)(=O)OCC
not listed: [8] | Caspase-3 (Homo sapiens)
inactive: all other assays above

CCNc1nc(Cl)nc(NC(C)(C)C)n1
active: [7] 32.1 µM
not listed: Caspase-3 (Homo sapiens)
inactive: all other assays above

CCOC(=O)c1ccccc1C(=O)OCC
active: [7] 83 µM
not listed: [8]
inactive: all other assays above

CCCCc1ccccc1
active: [7] 50 µM
not listed: Caspase-3 (Homo sapiens)
inactive: all other assays above

Cc1ccc([N+](=O)[O-])cc1C
not listed: [8] | Caspase-3 (Homo sapiens)
inactive: all other assays above

Cc1ccc(O)cc1C
inactive: [1] | [2] | [3] | BCL2L11 (gene 10018) | [4] | [5]

CSC(C)(C)C=NO
not listed: [8] | Caspase-3 (Homo sapiens)
inactive: all other assays above

CC(C)(C)OOC(C)(C)C
not listed: [8]
inactive: all other assays above

CCC1(c2ccccc2)C(=O)N=C(O)NC1=O (stereo not given)
not listed: [8] | Caspase-3 (Homo sapiens)
inactive: all other assays above

OCC1CO1 (stereo not given)
not listed: [8] | Caspase-3 (Homo sapiens)
inactive: all other assays above

c1ccc2c(c1)Nc1ccccc1S2
active: [7] 82.8 µM
not listed: [8] | Caspase-3 (Homo sapiens)
inactive: all other assays above

CCOc1ccc(C(C)(C)COCc2cccc(Oc3ccccc3)c2)cc1
active: [7] 28 µM
not listed: [8] | Caspase-3 (Homo sapiens)
inactive: all other assays above

O=[N+]([O-])c1ccc(Cl)c(Cl)c1
active: [7] 1.36 µM
not listed: Caspase-3 (Homo sapiens)
inactive: all other assays above

[N-]=[N+]=[N-]
active: [3] 77.9 µM | BCL2L11 (gene 10018) 80.6 µM | [4] 76.8 µM
not listed: [8] | Caspase-3 (Homo sapiens)
inactive: all other assays above

O=C(O)C(Cl)Cl
not listed: [8]
inactive: all other assays above

CN(C)C(=O)Cl
not listed: [8] | Caspase-3 (Homo sapiens)
inactive: all other assays above

c1nc[nH]n1
active: [5] 0.0897 µM | [6] 0.185 µM | [7] 0.109 µM
not listed: [8] | Caspase-3 (Homo sapiens)
inactive: all other assays above

CC(C)(C)c1ccc(O)cc1
inactive: [1] | [2] | [3] | BCL2L11 (gene 10018) | [4] | [5]

c1ccc(OP(Oc2ccccc2)Oc2ccccc2)cc1
not listed: [8] | Caspase-3 (Homo sapiens)
inactive: all other assays above

Nc1ccc2ccccc2c1
active: [7] 33.1 µM
not listed: [8] | Caspase-3 (Homo sapiens)
inactive: all other assays above

O=[N+]([O-])c1ccccc1
not listed: [8] | Caspase-3 (Homo sapiens)
inactive: all other assays above

— PubChem BioAssay (EPA / NIEHS)
